# Rows were chosen to be rich in hits. Some 19% of all compounds tested hit in one or more screens of this group.
# TDP1 cell noCPT: qHTS for Inhibitors of human tyrosyl-DNA phosphodiesterase 1 (TDP1): qHTS in cells in absence of CPT; DT40 Tdp1-/- hTDP1 cells, no CPT, ATP luminescence, 48 h; Potency, µM (titrated, usually from 46.2 µM), for inactives: at the highest dose activity change, negative = growth inhibition, most hits filed as inhibitors; 420,000 compounds, 15% hits; AID 686978, 2013; note: potency is the fitted concentration of half-maximal effect; % is set by controls: 0 for no effect and ±100 for the full control effect; nearly all actives have a fitted effect of over 55% in size
#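 Growth of hTDP1-complemented DT40 Tdp1-knockout cells is measured by ATP luminescence after at least 48 hr compound exposure at 37 °C, with DMSO substituting for the 20 nM CPT used in the parallel screen.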
# ASM inhibitor: Inhibitors of Secretory Acid Sphingomyelinase (S-ASM): qHTS | Potency, µM (doses to about 57.5 µM), inactives show at the highest dose activity change, negative = inhibition, most hits filed as inhibitors | Sphingomyelin phosphodiesterase (Homo sapiens), P17405 | placental ASM, HMU-PC fluorogenic substrate, 60 min | 340,000 compounds, 0.006% hits; note: potency is the fitted concentration of half-maximal effect
# Target sequence (P17405 47-631 limits assumed): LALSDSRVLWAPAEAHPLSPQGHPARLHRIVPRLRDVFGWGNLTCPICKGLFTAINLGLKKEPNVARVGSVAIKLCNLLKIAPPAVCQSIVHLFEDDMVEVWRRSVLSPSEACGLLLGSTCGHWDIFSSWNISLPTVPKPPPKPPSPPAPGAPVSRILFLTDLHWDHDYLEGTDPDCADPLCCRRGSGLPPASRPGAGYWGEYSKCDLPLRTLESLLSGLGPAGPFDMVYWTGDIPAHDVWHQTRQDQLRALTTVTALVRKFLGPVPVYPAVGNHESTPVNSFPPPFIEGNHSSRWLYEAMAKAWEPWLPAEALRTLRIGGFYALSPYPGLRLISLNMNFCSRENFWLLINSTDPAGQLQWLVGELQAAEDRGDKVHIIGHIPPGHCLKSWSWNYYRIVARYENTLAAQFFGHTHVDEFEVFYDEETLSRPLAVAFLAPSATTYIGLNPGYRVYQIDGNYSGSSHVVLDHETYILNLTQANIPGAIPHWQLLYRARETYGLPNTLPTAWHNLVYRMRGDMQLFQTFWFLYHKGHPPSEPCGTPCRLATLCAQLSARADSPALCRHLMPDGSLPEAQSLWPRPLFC
#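 Steps: dispense placental human ASM, pin compound, wait 10 min at room temperature, add HMU-PC0 substrate at 9 uM final, incubate 60 min at 37 °C, add stop solution raising pH to 10, read fluorescence.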
# HepG2 tox: qHTS for Inhibitors of TGF-b: Cytotox Counterscreen | Potency, µM (titrated, usually from 46.1 µM), for the others: at the top dose activity change, negative = cytotoxicity, hits mostly cytotoxic | HepG2 CAGA-GFP viability, ATP luminescence, 18 h | 410,000 compounds, 0.76% hits; note: potency is the fitted concentration of half-maximal effect
#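 HepG2 CAGA-GFP cells (1000/well, DMEM with 1% FBS) received compound, then TGF-beta at 500 pg/mL final, and were incubated 18 hours at 37 degrees C. Viability was read by CellTiter-Glo luminescence. Media-only wells were set as complete cell-killing and DMSO as no toxicity.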
# TGFb inhibitor: qHTS for Inhibitors of TGF-b; HepG2 CAGA-GFP TGF-b/SMAD3 reporter, GFP fluorescence, 18 h; TGF-beta stimulated, 500 pg/mL final; Potency, µM (top dose mostly 46.1 µM), for inactives: at the highest dose activity, negative = inhibition, hits mostly inhibitors; 410,000 compounds, 1.2% hits; note: potency is the fitted concentration of half-maximal effect; % is set by controls: 0 for no effect and ±100 for the full control effect; nearly all actives have a fitted effect of over 65% in size
#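 Inhibition of TGF-beta-driven CAGA-GFP reporter expression in HEPG2 cells is measured by cellular GFP fluorescence after 18 h stimulation with 500 pg/mL recombinant TGF-beta in 1% FBS medium at 37 degrees C.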
# TDP1 cell CPT: qHTS for Inhibitors of human tyrosyl-DNA phosphodiesterase 1 (TDP1): qHTS in cells in presence of CPT; chicken DT40 Tdp1-/-;hTDP1 cells + 20 nM CPT, ATP luminescence, 48 h; Potency, µM (top dose mostly 46.2 µM), for the others: at the top dose activity change, negative = growth inhibition, most hits filed as inhibitors; 420,000 compounds, 12% hits; AID 686979, 2013; note: potency is the fitted concentration of half-maximal effect; % is set by controls: 0 for no effect and ±100 for the full control effect; nearly all actives have a fitted effect of over 55% in size
#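 Chicken DT40 Tdp1-/- cells stably complemented with human TDP1 were seeded at 400 cells/well in medium containing 20 nM camptothecin, exposed to pin-transferred compounds, and grown at 37 °C for at least 48 hr. Viability was read as ATP luminescence.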
# IL-1B inflam inh: qHTS for Inhibitors of Inflammasome Signaling: IL-1-beta AlphaLISA Primary Screen; THP-1 LPS/ATP IL-1B secretion, AlphaLISA, 16 h; active compounds read low; activity change, % at 57.5 µM; 360,000 compounds, 4.7% hits; AID 743279, 2014; in the data active = activity change below about -50%; inconclusive = mostly about -30% to -49%; note: % is set by controls: 0 for no effect and ±100 for the full control effect
#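 Secreted IL-1B measured by AlphaLISA bead assay after 16 h compound exposure of THP-1 cells; compounds (final up to 57.5 uM) added 1 h before LPS (250 ng/mL) and ATP (1.25 mM) stimulation; lower signal means less secretion.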
# * = called active by the depositor; ? = inconclusive; · = not tested or not shown. Unless noted, calls come from the whole dose curve; as a rule, active = well fitted curve in the direction sought with a large enough effect; inconclusive = small, poorly fitted or top-dose-only effect, or another doubt; inactive = no such curve, though single readings can be large; an effect the other way counts as inactive or inconclusive.
SMILES,TDP1 cell noCPT,ASM inhibitor,HepG2 tox,TGFb inhibitor,TDP1 cell CPT,IL-1B inflam inh
CCOC(=O)Cn1c(=O)oc2cc(S(=O)(=O)NCc3ccc(F)cc3)ccc21,-25%,·,-12%,?,-5%,·
Cc1onc(-c2ccccc2)c1C(=O)NC(C)c1ccc2c(c1)OCO2 (stereo not drawn),-7%,-2%,6%,14%,-3%,1
CSc1ccc(N2CCN(CCCNC(=O)Nc3ccccc3F)CC2)cc1,?,4%,2%,2%,?,-22
CN1CCN(c2ccccc2/C=C2/C(=O)Nc3ccccc32)CC1,?,-17%,-53%,-29%,?,?
COc1ccc(C(=O)CSc2nc3ccc([N+](=O)[O-])cc3[nH]2)cc1,16µM*,-4%,2%,-4%,?,-2
CCOc1ccc(N(CC(=O)Nc2cccc(F)c2)S(=O)(=O)c2c(C)noc2C)cc1,21µM*,-10%,1%,-26%,?,-1
CCN(CC)CCNC(=O)c1ccc(NC(=O)c2ccc(Cl)c(S(=O)(=O)N3CCCCCC3)c2)cc1,?,-11%,-78%,?,?,-104*
Cc1ccc(Cc2c(-c3ccc(C#N)cc3)nc3c(C)cc(Br)cn23)cc1,?,·,-18%,-12%,?,7
C[C@@H]1CN([C@H](C)CO)C(=O)CCCn2cc(nn2)CO[C@H]1CN(C)S(=O)(=O)c1ccc2c(c1)OCCCO2,-4%,·,-10%,4%,-4%,14
CCOC(=O)c1c(-c2ccc(C)cc2)csc1NC(=O)c1nc(SCC)ncc1Cl,-15%,·,-5%,?,-4%,·
Cc1ccc(-n2c(=O)c3c4c(sc3n(CC(=O)C(C)(C)C)c2=O)CCCCC4)cc1C,?,·,-21%,?,?,·
CCN(CC)c1ccc(C(=O)OCC(=O)Nc2ncccn2)cc1,-2%,-2%,11%,-9%,3%,1
COc1ccc(Nc2c(-c3ccc(F)cc3)nc3nc(C)cc(C)n23)cc1,16µM*,·,·,·,10µM*,-26
O=C1c2ccccc2C(=O)c2c1cccc2N1CCCC1,8.2µM*,-18%,-59%,?,?,-29
CC(C)(C)OC(=O)n1cc(/C=N/NC(=O)c2ccco2)c2ccccc21,-17%,-10%,-1%,-7%,-26%,-60*
CCOc1ccccc1/C=N/n1nnnc1N,-5%,1%,1%,13%,-3%,-7
CN(C(=O)c1ccc(NC(=O)Cc2cccc(NC(=O)C3CCCN(C(=O)C4CCCCC4)C3)c2)cc1)C1CCCC1 (stereo not drawn),?,-3%,-26%,-23%,21µM*,13
Cc1cc(=O)n2c3ccccc3n(CC(O)CN3CCN(Cc4ccccc4)CC3)c2c1C#N (stereo not drawn),12µM*,7%,-24%,?,12µM*,-18
CS(=O)(=O)Nc1cccc(-c2nc(N3CCOCC3)c3ccccc3n2)c1,-20%,·,·,·,-12%,·
CN(CC(=O)Nc1ccccc1Br)C(=O)c1cccnc1Nc1cccc(C(F)(F)F)c1,?,-23%,-18%,?,?,-25
CCOc1cccc2sc(N(CCN(CC)CC)C(=O)c3ccco3)nc12,?,·,-37%,-9%,?,·
CCOC(=O)[C@@H]1[C@H]2COc3cc(OC)ccc3[C@@H]2N2C(=O)N(c3ccc(OC)cc3)C(=O)[C@@]12C,-2%,0%,0%,1%,-4%,22
NC(=S)N/N=C/c1ccc2ccccc2c1,23µM*,3%,3%,-1%,23µM*,7
CN(C(=O)CSc1nc2ccc(NC(=O)c3ccccc3)cc2s1)c1ccccc1,?,·,4%,-3%,?,·
O=C(NCCN1C(=O)S/C(=C\c2ccccc2Cl)C1=O)C1=COCCO1,6.5µM*,-1%,-22%,-12%,7.3µM*,-2
SMILES,TDP1 cell noCPT,ASM inhibitor,HepG2 tox,TGFb inhibitor,TDP1 cell CPT,IL-1B inflam inh
CC(=O)OC(C(=O)Nc1nncs1)c1ccccc1 (stereo not drawn),-4%,·,-3%,4%,-11%,24
O=C1C2C3c4ccccc4C(c4ccccc43)[C@@H]2C(=O)N1c1ccccn1 (stereo partly drawn),21µM*,5%,1%,-8%,?,10
CN1CCN(S(=O)(=O)c2ccc(N3CCN(S(=O)(=O)/C=C/c4ccccc4)CC3)nc2)CC1,?,1%,-60%,0%,18µM*,-8
CCn1c(CSCc2ccc(F)cc2)nnc1SCC(=O)N1CCN(c2ccccc2)CC1,23µM*,-3%,-4%,-8%,?,?
N#CC(C#N)=C1C=C2C=C(N3CCCCC3)CCC2CC1 (stereo not drawn),21µM*,-15%,-32%,-23%,26µM*,-6
Cc1nn(-c2ccc([N+](=O)[O-])cc2)c2c1C(c1cccc(Br)c1)N1C(=N2)C(=O)Nc2ccccc21 (stereo not drawn),3.3µM*,-17%,-1%,?,2.6µM*,3
Cc1ccccc1OCC(O)COc1ccccc1C,21µM*,-3%,-18%,-8%,?,0
